Screening results as filed in PubChem.
Hits are enriched below; roughly 6% of the tested compounds scored in any of these assays.
DRD3 agonist = D3 dopamine receptor (human) agonism; max activation, %; 0.58% of 410,000 active; D3R DiscoveRx beta-arrestin cells, luminescence, 90 min; AID 652048; P35462; in the data active = max activation above about 30%
Target sequence (P35462 whole entry, looked up): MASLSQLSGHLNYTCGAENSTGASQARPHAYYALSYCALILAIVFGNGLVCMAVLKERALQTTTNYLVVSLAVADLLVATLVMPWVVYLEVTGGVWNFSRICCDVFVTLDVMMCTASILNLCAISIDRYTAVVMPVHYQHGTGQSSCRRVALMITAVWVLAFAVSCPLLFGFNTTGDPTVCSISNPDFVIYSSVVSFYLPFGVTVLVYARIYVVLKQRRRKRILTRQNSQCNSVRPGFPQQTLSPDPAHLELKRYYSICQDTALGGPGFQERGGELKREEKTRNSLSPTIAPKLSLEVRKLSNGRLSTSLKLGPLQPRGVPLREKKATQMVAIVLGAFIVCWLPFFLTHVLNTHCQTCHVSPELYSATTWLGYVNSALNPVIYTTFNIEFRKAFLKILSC
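Agonist mode: compounds and dopamine controls were applied to plated cells for 90 min at 37 degrees C after an overnight attachment at 1500 cells/well. Luminescent read-out followed 30 - 60 minutes at room temperature with DiscoveRx detection reagent.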
D1 agonist = human D1 receptor agonism | HEK293 T-REx D1 cells, calcium flux, agonist mode | AID 504660 | 1% of 360,000 active | activation, % at 2 µM; in the data active = activation above about 30%
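Agonism was scored from calcium flux recorded over 180 s (1 read/s) after pintool compound addition, following a 10-cycle baseline. Cells were inducible force-coupled HEK293 TREx D1, plated overnight at 30 C and loaded with no-wash calcium dye.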
D1 potentiator = human D1 dopamine receptor positive modulation; HEK293 TREx D1 cells, calcium flux, dopamine EC20 potentiation; potentiation, % at 10 µM; 0.036% of 360,000 active; in the data active = potentiation above about 30%
D1 antagonist = blocks dopamine activation of the human D1 receptor | HEK293 TREx D1 cells, calcium flux, dopamine EC80; stronger effect = lower value | activity change, negative = inhibition, % at 10 µM | 3.2% of 360,000 active; in the data active = activity change below about -30%
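Allosteric or orthosteric antagonism assessed as attenuation of the calcium response to EC80 dopamine, added 180 s after compound, in induced HEK293 Trex D1 cells loaded with no-wash calcium dye.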
D3 antag = blocks the human D3 dopamine receptor | P35462 | D3R cells, DiscoveRx beta-arrestin luminescence, antagonist mode; stronger effect = lower value | max response, negative = inhibition, % | 2.5% of 360,000 active; in the data active = max response below about -50%; inconclusive = no clear call, values can overlap the other calls
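Cells expressing the human receptor were seeded at 1500 cells/well, incubated overnight at 37 degrees C in 5% CO2, then exposed to library compounds with dopamine controls for 90 minutes at 37 degrees C before luminescent detection.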
Numbers stand for hits; - = inactive; ? = inconclusive; . = no result given; ! = not active in a repeat.

SMILES	DRD3 agonist	D1 agonist	D1 potentiator	D1 antagonist	D3 antag
CCOc1cccc(C(=O)NC(=S)Nc2ccc(N3CCN(CC)CC3)cc2)c1	-	-	-	-44	-
O=C(C1CCN(S(=O)(=O)c2cccc3cccnc23)CC1)N1CCCC1	-	-	-	-	-78.5
CCc1ccc(S(=O)(=O)/N=C2\C=C(Nc3ccc(O)cc3)C(=O)c3ccccc32)cc1	-	-	-	-	-90
Cc1oc(-c2cccc(Cl)c2)nc1CN1CCC(C(=O)NCCCN2CCN(c3ccc(F)cc3)CC2)CC1	-	-	-	-	.
CC1=C(C(=O)Nc2ccc(C)cc2C)C(c2cccs2)n2nc(SCc3ccccc3Cl)nc2N1 (centres undefined)	-	-	-	-	.
CC1CC(N(C(=O)c2ccc(Cl)cc2)c2ccccc2)c2ccccc2N1C(=O)c1ccco1 (centres undefined)	-	-	-	-45.8	?
O=C(c1ccc(CS(=O)Cc2cccc(Cl)c2)o1)N1CCN(c2ccc(F)cc2)CC1 (centres undefined)	-	.	.	.	-
Cc1cccc(C)c1-n1nnnc1C(C1CC1)N1CCN(C/C=C/c2ccccc2)CC1 (centres undefined)	-	.	.	.	-78.8
O=C(O)c1ccccc1C(=O)NC1CCCc2ccccc21 (centres undefined)	-	-	-	-	-
CC(=O)c1ccc(NC(=O)COc2ccccc2C(=O)Nc2ccc(C)cn2)cc1	-	-	-	.	-
O=C(NCc1ccc(F)cc1)C1C2C=CC3(CN(Cc4cccnc4)C(=O)C13)O2 (centres undefined)	31	-	-	-	-
Cc1nc2c(OCCC3CCCCC3)cccn2c1N(C)C(=O)CCC1CCCC1	-	.	.	.	-67
CCOC(=O)c1cnc2c(C)cc(Cl)cc2c1N1CCN(C)CC1	-	-	-	-	-
O=C(O)/C(=C\c1ccccc1)c1ccc2ccccc2c1	-	.	.	.	-
CC(=O)OCC(=O)[C@@]1(O)[C@H](C)C[C@H]2[C@@H]3C[C@H](F)C4=CC(=O)C=C[C@]4(C)[C@H]3[C@@H](O)C[C@@]21C	-	.	.	.	.
Cc1ccc(S(=O)(=O)Nc2ccc3c(c2)nc2n3CCN(Cc3ccccc3)C2)cc1	-	-	-	-	-51
Cc1cccc(C)c1NC(=O)CNC(=O)CCCc1c[nH]c2ccccc12	-	-	-	-	-
O=C(CCNS(=O)(=O)c1ccc(Cl)cc1)N1CCOCC1	-	-	-	-32.0	-
O=C(/C=C/c1ccccc1)NC(=S)NNC(=O)c1cccnc1	-	-	-	-	?
Cc1ccc(N(CC(=O)Nc2ccc(Br)c(C)c2)S(=O)(=O)c2cccs2)cc1	-	-	-	-52	.
Cc1c(N2C(=O)/C(=C\c3ccccc3O)SC2=S)c(=O)n(-c2ccccc2)n1C	-	-	-	-	-
COc1ccccc1NS(=O)(=O)c1cc([N+](=O)[O-])ccc1N/N=C/c1c[nH]c2ccccc12	-	61.3	-	-	-87.6
Cc1cc(C)cc(Oc2ccc(S(=O)(=O)N3CCN(C)CC3)cn2)c1	-	-	-	-	-
CCOC(=O)C1CCN(C(=O)Cn2nc(C)n3nc(-c4ccc(OC)cc4)cc3c2=O)CC1	-	-	-	-	-
CC(=O)c1ccc(OC(C)C)c(CN2CCCCC2)c1	-	-	-	-	-
SMILES	DRD3 agonist	D1 agonist	D1 potentiator	D1 antagonist	D3 antag
CC(=O)N1CC(C)Sc2ccc(S(=O)(=O)NCCc3ccc(C)cc3)cc21 (centres undefined)	-	31	-	-	-
Cc1nc2nc(NC(=O)C(C)C)[nH]n2c(=O)c1Cc1ccccc1	-	-	-	-	.
Cc1onc(-c2ccccc2)c1C(=O)N/N=C/c1ccccc1OC(C)C	-	-	-	-31.5	-
CN1CCC(N(C)C(=S)Nc2ccc(SC(F)F)cc2)CC1	-	-	-	-34	-
C[C@]12CC[C@@H]3c4ccc(O)cc4CC[C@H]3[C@@H]1CC[C@@H]2OC(=O)CCC1CCCC1	44.8!	.	.	.	-
CCn1c(SCc2ccc(Cl)cc2Cl)nc2nc3c(cc2c1=O)CCCC3	-	-	-	-43.1	-
CCNC(=S)N(CCc1c(C)[nH]c2ccc(Cl)cc12)Cc1cccnc1	-	-	-	-43	-
CC(=O)Oc1ccc(C23CC4CC(CC(C4)C2)C3)cc1C(=O)O	.	-	-	-	.
Cc1cccc(C(=O)OCc2cc(=O)n3ccsc3n2)c1	-	-	-	-	.
CCOC(=O)c1c(CN(C)C)oc2cc(CN(C)C)c(O)c(CSc3ccccc3)c12	-	-	-	-	-59
CCN1CCN(CC(=O)Nc2ccc(N(C)C)cc2)CC1	-	-	-	-	-
CC(C)(CCl)C(=O)Nc1ccc(OC(F)(F)F)cc1	-	-	-	-	-
COc1ccc(C(c2nnnn2-c2c(C)cccc2C)N2CCN(C/C=C/c3ccccc3)CC2)cc1 (centres undefined)	-	.	.	.	-87
Cc1csc(CNc2ncnc3ccc(-c4ccoc4)cc23)c1	.	-	-	-62.5!	.
O=C(c1ccc2c(c1)OCO2)C1CCCN(Cc2ccc(OC(F)F)cc2)C1 (centres undefined)	-	-	-	-	-76
COC(=O)Cn1c(=O)c2cccn2c2ccc(F)cc21	-	-	-	-	.
O=C(NCc1ccccc1Cl)C1CCCN(S(=O)(=O)c2cnc[nH]2)C1 (centres undefined)	-	-	.	-44.2	-
O=C(CSCc1ccccc1Cl)Nc1ccc2c(c1)OCCO2	-	-	-	-35.6	-
COc1ccc(-c2nc(-c3ccccc3OC)no2)cc1OC	-	-	-	-36	-
COc1ccccc1Cc1c(-c2ccco2)nc2cc(C)c(Br)c(C)n12	-	.	.	.	-107
S=c1[nH]nc(-c2cccc(Cl)c2)n1Cc1ccccc1	-	-	-	-	-
O=C(OCCN1CCCCC1)c1cccc(Cl)c1	-	-	-	-	-101.6
Cc1ccc(NC(=O)Cc2sc(C)nc2-c2ccc(C)cc2)cc1	-	-	-	-35	-
CC(N)c1csc(NC(=O)Nc2cccc(C(F)(F)F)c2)n1 (centres undefined)	-	.	.	.	-54
Cn1cc(CN2CCCC(C(=O)c3cc(F)ccc3F)C2)c2ccccc21 (centres undefined)	-	-	-	-	-63.6
Cn1c2ccccc2c2cc([N+](=O)[O-])ccc21	-	-	-	-	-
Cc1ccn2c(=O)nc(SCC(=O)NC3CCCC3)nc2c1	-	-	-	-	-
COc1ccc(-c2cc(C(F)F)n3ncc(C(=O)Nc4c(C)n(C)n(-c5ccccc5)c4=O)c3n2)cc1	-	-	-	-	-
Cc1cc(C(=O)N2CCCC(C)(C(=O)NS(=O)(=O)C3CC3)C2)nn1C(C)(C)C (centres undefined)	-	.	.	.	-
C=CS(=O)(=O)O	-	.	.	.	.
